Assay results from PubChem BioAssay AID1159580 (chemical genetic matrix, 2015).
In all, about 5,500 compounds went through this assay and about 2,000 (36%) were called active. Inconclusive results (about 18%) are left out. Cut-off read from the data, not from the text of the source: active = normalized growth mostly below about 0.91 (no sharp cut-off); inconclusive = no clear call, values can overlap the other calls; inactive = mostly above about 0.92. The list shows a part of the results.

Experiment: chemical genetic growth profiling, strain panel (AID 1159580);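 note: tested at 20 µM; growth read once vehicle control cultures reached saturation at 30 °C; 1 = growth at the plate median or of vehicle wells; lower values mean less growth of the strain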
Settings: growth OD

Measured: normalized growth

CC(=O)O[C@H]1C[C@H](O[C@H]2[C@@H](O)C[C@H](O[C@H]3[C@@H](O)C[C@H](O[C@H]4CC[C@@]5(C)C(CCC6C5C[C@@H](O)[C@]5(C)[C@@H](C7=CC(=O)OC7)CC[C@]65O)C4)O[C@@H]3C)O[C@@H]2C)O[C@H](C)[C@H]1O[C@@H]1O[C@H](CO)[C@@H](O)[C@H](O)[C@H]1O (stereo not given in full)
inactive: S. cerevisiae deletion strains, locus YJR075W, strain HOC1, active compounds read low 1.02 | S. cerevisiae deletion strains, locus YKL009W, strain mrt4, active compounds read low 1 | S. cerevisiae deletion strains, locus YKL068W, active compounds read low 1 | S. cerevisiae deletion strains, locus YKL085W, strain MDH1 (second series), active compounds read low 1 | S. cerevisiae deletion strains, locus YKL085W, strain MDH1, active compounds read low 1 | S. cerevisiae deletion strains, locus YKL160W, strain elf1, active compounds read low 1.01 | S. cerevisiae deletion strains, locus YKL190W, strain CNB1, active compounds read low 1.01 | S. cerevisiae deletion strains, locus YKR001C, strain vps1, active compounds read low 1.01 | S. cerevisiae deletion strains, locus YKR026C, strain gcn3, active compounds read low 0.982 | S. cerevisiae deletion strains, locus YKR091W, strain srl3, active compounds read low 1 | S. cerevisiae deletion strains, locus YLL001W, strain dnm1, active compounds read low 1 | S. cerevisiae deletion strains, locus YLL026W, active compounds read low 0.999 | S. cerevisiae deletion strains, locus YLL041C, strain sdh2, active compounds read low 1 | S. cerevisiae deletion strains, locus YLR027C, strain aat2, active compounds read low 1 | S. cerevisiae deletion strains, locus YLR039C, strain RIC1, active compounds read low 1.05 | S. cerevisiae deletion strains, locus YLR058C, strain SHM2, active compounds read low 1.02 | S. cerevisiae deletion strains, locus YLR102C, strain apc9, active compounds read low 0.978 | S. cerevisiae deletion strains, locus YLR113W, strain HOG1, active compounds read low 0.977 | S. cerevisiae deletion strains, locus YLR221C, strain rsa3, active compounds read low 1 | S. cerevisiae deletion strains, locus YLR258W, strain gsy2, active compounds read low 0.994 | S. cerevisiae deletion strains, locus YLR262C, strain YPT6 (second series), active compounds read low 0.999 | S. cerevisiae deletion strains, locus YLR262C, strain YPT6, active compounds read low 1.04 | S. cerevisiae deletion strains, locus YLR268W, strain sec22, active compounds read low 1 | S. cerevisiae deletion strains, locus YLR320W, strain mms22, active compounds read low 0.999 | S. cerevisiae deletion strains, locus YLR330W, strain CHS5, active compounds read low 1.01 | S. cerevisiae deletion strains, locus YLR342W, strain FKS1 (second series), active compounds read low 1.02 | S. cerevisiae deletion strains, locus YLR342W, strain FKS1, active compounds read low 1 | S. cerevisiae deletion strains, locus YLR357W, strain rsc2, active compounds read low 0.993 | S. cerevisiae deletion strains, locus YLR370C, strain arc18, active compounds read low 0.994 | S. cerevisiae deletion strains, locus YLR371W, strain rom2, active compounds read low 0.975 | S. cerevisiae deletion strains, locus YLR384C, strain iki3, active compounds read low 0.988 | S. cerevisiae deletion strains, locus YLR418C, strain cdc73, active compounds read low 1.05 | S. cerevisiae deletion strains, locus YML016C, strain PPZ1, active compounds read low 1.01 | S. cerevisiae deletion strains, locus YML032C, strain rad52, active compounds read low 0.991 | S. cerevisiae deletion strains, locus YML120C, strain ndi1, active compounds read low 0.992 | S. cerevisiae deletion strains, locus YML124C, strain tub3, active compounds read low 0.992 | S. cerevisiae deletion strains, locus YMR058W, strain fet3, active compounds read low 1 | S. cerevisiae deletion strains, locus YMR078C, strain ctf18, active compounds read low 0.984 | S. cerevisiae deletion strains, locus YMR125W, strain sto1, active compounds read low 0.979 | S. cerevisiae deletion strains, locus YMR129W, active compounds read low 0.991 | S. cerevisiae deletion strains, locus YMR205C, strain PFK2, active compounds read low 0.974 | S. cerevisiae deletion strains, locus YMR223W, strain ubp8, active compounds read low 0.997 | S. cerevisiae deletion strains, locus YMR231W, strain pep5, active compounds read low 0.989 | S. cerevisiae deletion strains, locus YMR263W, strain SAP30, active compounds read low 1.01 | S. cerevisiae deletion strains, locus YMR307W, strain GAS1, active compounds read low 1.07 | S. cerevisiae deletion strains, locus YNL067W, strain RPL9B, active compounds read low 1 | S. cerevisiae deletion strains, locus YNL071W, strain lat1, active compounds read low 0.999 | S. cerevisiae deletion strains, locus YNL183C, strain NPR1, active compounds read low 0.922 | S. cerevisiae deletion strains, locus YNL209W, strain ssb2, active compounds read low 0.999 | S. cerevisiae deletion strains, locus YNL233W, strain BNI4, active compounds read low 1.01 | S. cerevisiae deletion strains, locus YNL248C, strain rpa49, active compounds read low 0.998 | S. cerevisiae deletion strains, locus YNL250W, strain rad50, active compounds read low 1.01 | S. cerevisiae deletion strains, locus YNL271C, strain bni1, active compounds read low 1.01 | S. cerevisiae deletion strains, locus YNL298W, strain CLA4, active compounds read low 1 | S. cerevisiae deletion strains, locus YNL307C, strain MCK1, active compounds read low 0.991 | S. cerevisiae deletion strains, locus YNL322C, strain KRE1 (second series), active compounds read low 0.993 | S. cerevisiae deletion strains, locus YNL322C, strain KRE1, active compounds read low 1.01 | S. cerevisiae deletion strains, locus YNR049C, strain mso1, active compounds read low 0.992 | S. cerevisiae deletion strains, locus YNR052C, strain pop2, active compounds read low 0.994 | S. cerevisiae deletion strains, locus YOL006C, strain TOP1, active compounds read low 1.03 | S. cerevisiae deletion strains, locus YOL012C, strain htz1 0.846 | S. cerevisiae deletion strains, locus YOL147C, strain pex11, active compounds read low 0.988 | S. cerevisiae deletion strains, locus YOR001W, strain rrp6, active compounds read low 1.01 | S. cerevisiae deletion strains, locus YOR061W, strain CKA2, active compounds read low 1.01 | S. cerevisiae deletion strains, locus YOR069W, strain VPS5, active compounds read low 1.01 | S. cerevisiae deletion strains, locus YOR070C, strain gyp1, active compounds read low 0.999 | S. cerevisiae deletion strains, locus YOR080W, strain dia2, active compounds read low 0.999 | S. cerevisiae deletion strains, locus YOR083W, strain WHI5, active compounds read low 1 | S. cerevisiae deletion strains, locus YOR106W, strain vam3, active compounds read low 1.01 | S. cerevisiae deletion strains, locus YOR136W, strain idh2, active compounds read low 1 | S. cerevisiae deletion strains, locus YOR144C, strain elg1, active compounds read low 1 | S. cerevisiae deletion strains, locus YOR184W, strain ser1, active compounds read low 1.02 | S. cerevisiae deletion strains, locus YOR231W, strain MKK1, active compounds read low 0.983 | S. cerevisiae deletion strains, locus YOR265W, strain rbl2, active compounds read low 1 | S. cerevisiae deletion strains, locus YOR270C, strain vph1, active compounds read low 0.946 | S. cerevisiae deletion strains, locus YOR290C, strain snf2, active compounds read low 1.02 | S. cerevisiae deletion strains, locus YOR316C, strain cot1, active compounds read low 0.982 | S. cerevisiae deletion strains, locus YPL051W, strain arl3, active compounds read low 1 | S. cerevisiae deletion strains, locus YPL055C, strain LGE1, active compounds read low 0.997 | S. cerevisiae deletion strains, locus YPL078C, strain atp4, active compounds read low 1.02 | S. cerevisiae deletion strains, locus YPL106C, strain sse1, active compounds read low 1 | S. cerevisiae deletion strains, locus YPL240C, strain hsp82, active compounds read low 0.999 | S. cerevisiae deletion strains, locus YPL241C, strain CIN2, active compounds read low 1.01 | S. cerevisiae deletion strains, locus YPL256C, strain CLN2, active compounds read low 0.994 | S. cerevisiae deletion strains, locus YPR119W, strain clb2, active compounds read low 0.981 | S. cerevisiae deletion strains, locus YPR141C, strain kar3, active compounds read low 1.01 | S. cerevisiae deletion strains, locus YPR163C, strain tif3, active compounds read low 0.99 | S. cerevisiae deletion strains, locus YPR167C, strain met16, active compounds read low 1.01 | S. cerevisiae deletion strains, strain wtn01, active compounds read low 1.01 | S. cerevisiae strains, strain wild type, active compounds read low 1.01
